# Columns and labels:
# Test in all cases: DAPPL (digital affinity profiling via proximity ligation, sequencing); 10 mM Tris-HCl pH 7.5, 50 mM NaCl, 1 mM DTT, 4% glycerol, room temperature, 30 min; GST-TFs on glutathione beads, 16-mer random dsDNA library, 0.1% formaldehyde crosslink after washing; high values mean tight binding
# Conditions in all cases: protein: recombinant; tags: N-terminal GST; dsDNA, one strand shown
# [1] = molecular target: T1, ERF (Homo sapiens, UniProt P50548 1-548)
# T1 sequence: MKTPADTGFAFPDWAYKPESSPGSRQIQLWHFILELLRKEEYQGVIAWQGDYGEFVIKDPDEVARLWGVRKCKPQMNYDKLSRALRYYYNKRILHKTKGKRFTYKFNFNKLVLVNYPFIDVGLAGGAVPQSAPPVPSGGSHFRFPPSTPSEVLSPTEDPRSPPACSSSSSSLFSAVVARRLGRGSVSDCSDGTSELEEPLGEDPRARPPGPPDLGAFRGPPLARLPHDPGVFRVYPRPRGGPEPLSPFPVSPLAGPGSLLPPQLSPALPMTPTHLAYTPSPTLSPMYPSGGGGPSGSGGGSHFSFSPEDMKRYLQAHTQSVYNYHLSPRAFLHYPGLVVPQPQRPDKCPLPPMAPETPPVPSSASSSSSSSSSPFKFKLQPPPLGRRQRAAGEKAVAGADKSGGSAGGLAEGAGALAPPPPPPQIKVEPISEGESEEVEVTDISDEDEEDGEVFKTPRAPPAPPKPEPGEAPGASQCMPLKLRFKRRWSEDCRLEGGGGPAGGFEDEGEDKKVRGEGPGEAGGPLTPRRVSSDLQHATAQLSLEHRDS
# How it was run: (§1)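 Pools of DNA-barcoded human transcription factors, expressed in yeast as GST fusions on glutathione beads and combined with a tag-only sample, were incubated with 200 nmole of a 16-mer random double-stranded DNA library. Incubation took 30 min at room temperature in Tris/NaCl/DTT/glycerol buffer and was followed by washing, 0.1% formaldehyde crosslinking, proximity ligation (BsaI/T4 ligase, 1 h, 37 °C), PCR amplification and sequencing on an Illumina NextSeq500. Binding signal is the ratio of a hexamer's read frequency for a factor to its frequency for the tag-only sample.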
# [2] = molecular target: T2, ETV3L (Homo sapiens, UniProt Q6ZN32 1-361)
# T2 sequence: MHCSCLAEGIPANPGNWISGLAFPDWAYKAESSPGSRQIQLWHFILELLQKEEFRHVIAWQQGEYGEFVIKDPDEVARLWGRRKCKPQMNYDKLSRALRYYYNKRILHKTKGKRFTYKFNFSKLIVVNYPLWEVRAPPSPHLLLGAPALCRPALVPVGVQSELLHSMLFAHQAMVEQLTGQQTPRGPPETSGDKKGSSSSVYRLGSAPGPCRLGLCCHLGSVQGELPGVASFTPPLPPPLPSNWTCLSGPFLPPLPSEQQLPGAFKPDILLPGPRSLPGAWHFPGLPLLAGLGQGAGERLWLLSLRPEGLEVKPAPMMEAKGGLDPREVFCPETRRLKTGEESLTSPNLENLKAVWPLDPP
# How it was run: as §1
# [3] = molecular target: T3, ETS2 (Homo sapiens, UniProt P15036 1-469)
# T3 sequence: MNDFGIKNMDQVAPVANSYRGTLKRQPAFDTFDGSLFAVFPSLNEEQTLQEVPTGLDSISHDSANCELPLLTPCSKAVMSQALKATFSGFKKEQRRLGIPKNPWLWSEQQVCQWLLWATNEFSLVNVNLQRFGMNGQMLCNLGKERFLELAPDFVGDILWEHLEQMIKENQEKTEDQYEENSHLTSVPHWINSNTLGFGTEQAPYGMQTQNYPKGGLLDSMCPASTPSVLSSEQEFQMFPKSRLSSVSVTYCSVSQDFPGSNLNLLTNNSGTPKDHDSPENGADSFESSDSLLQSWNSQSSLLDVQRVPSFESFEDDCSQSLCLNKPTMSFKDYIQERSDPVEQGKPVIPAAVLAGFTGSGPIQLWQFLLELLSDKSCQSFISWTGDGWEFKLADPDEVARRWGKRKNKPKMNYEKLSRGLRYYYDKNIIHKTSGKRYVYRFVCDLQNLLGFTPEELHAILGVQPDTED
# How it was run: as §1
# [4] = molecular target: T4, SPDEF (Homo sapiens, UniProt O95238 1-335)
# T4 sequence: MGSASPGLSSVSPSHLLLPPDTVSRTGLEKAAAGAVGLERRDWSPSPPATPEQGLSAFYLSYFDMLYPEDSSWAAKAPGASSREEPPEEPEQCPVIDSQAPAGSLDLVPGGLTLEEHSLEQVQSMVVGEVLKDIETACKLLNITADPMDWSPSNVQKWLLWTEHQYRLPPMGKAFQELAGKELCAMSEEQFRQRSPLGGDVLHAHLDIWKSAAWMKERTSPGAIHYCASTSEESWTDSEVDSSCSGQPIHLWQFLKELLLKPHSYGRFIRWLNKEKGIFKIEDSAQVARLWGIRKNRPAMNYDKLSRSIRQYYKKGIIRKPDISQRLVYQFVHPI
# How it was run: as §1
# [5] = molecular target: T5, ETV7 (Homo sapiens, UniProt Q9Y603 1-341)
# T5 sequence: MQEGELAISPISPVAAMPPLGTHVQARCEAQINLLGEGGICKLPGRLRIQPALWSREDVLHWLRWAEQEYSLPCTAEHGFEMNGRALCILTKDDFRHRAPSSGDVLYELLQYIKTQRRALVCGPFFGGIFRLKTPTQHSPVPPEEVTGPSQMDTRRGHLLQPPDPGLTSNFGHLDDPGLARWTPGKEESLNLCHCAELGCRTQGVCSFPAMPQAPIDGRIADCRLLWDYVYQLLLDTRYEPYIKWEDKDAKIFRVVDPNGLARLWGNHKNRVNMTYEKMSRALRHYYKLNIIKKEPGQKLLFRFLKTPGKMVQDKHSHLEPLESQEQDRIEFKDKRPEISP
# How it was run: as §1
# [6] = molecular target: T6, ELF5 (Homo sapiens, UniProt Q9UKW6-2 1-255)
# T6 sequence: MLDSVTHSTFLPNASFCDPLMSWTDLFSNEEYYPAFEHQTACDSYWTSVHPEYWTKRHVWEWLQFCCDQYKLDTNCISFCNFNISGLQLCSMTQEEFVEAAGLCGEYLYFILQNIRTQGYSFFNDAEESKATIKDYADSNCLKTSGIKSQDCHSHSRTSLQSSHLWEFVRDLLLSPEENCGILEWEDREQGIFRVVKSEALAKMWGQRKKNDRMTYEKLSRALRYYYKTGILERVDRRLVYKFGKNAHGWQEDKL
# How it was run: as §1
# [7] = molecular target: T7, ETV3 (Homo sapiens, UniProt P41162-2 1-143)
# T7 sequence: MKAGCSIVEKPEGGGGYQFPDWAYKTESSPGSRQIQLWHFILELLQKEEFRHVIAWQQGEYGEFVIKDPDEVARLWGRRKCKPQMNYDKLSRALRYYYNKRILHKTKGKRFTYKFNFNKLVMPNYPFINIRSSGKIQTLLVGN
# How it was run: as §1
# [8] = molecular target: ETV6 (Homo sapiens, UniProt P41212 1-452)
# How it was run: as §1
# ETV6, sequence (P41212 whole entry): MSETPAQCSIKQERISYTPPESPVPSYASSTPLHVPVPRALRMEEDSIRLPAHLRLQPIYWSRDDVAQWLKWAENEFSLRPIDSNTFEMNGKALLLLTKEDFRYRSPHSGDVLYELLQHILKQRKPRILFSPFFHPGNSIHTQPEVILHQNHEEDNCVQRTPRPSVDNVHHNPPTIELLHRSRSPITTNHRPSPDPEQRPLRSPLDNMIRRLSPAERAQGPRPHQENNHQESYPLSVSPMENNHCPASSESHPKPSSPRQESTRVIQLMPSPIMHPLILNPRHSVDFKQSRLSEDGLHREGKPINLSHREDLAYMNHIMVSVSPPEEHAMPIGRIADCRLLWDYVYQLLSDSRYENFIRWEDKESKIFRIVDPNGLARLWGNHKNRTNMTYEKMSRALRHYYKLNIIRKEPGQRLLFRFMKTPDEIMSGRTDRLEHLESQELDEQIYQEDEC
Sequence,binding signal [1],binding signal [2],binding signal [3],binding signal [4],binding signal [5],binding signal [6],binding signal [7],binding signal [8]
TCTGGC,"1.31 fold enrichment (6-mer frequency, TF over GST control)","1.11 fold enrichment (6-mer frequency, TF over GST control)","1.21 fold enrichment (6-mer frequency, TF over GST control)","1.15 fold enrichment (6-mer frequency, TF over GST control)","1.24 fold enrichment (6-mer frequency, TF over GST control)","1.08 fold enrichment (6-mer frequency, TF over GST control)","1.06 fold enrichment (6-mer frequency, TF over GST control)","1.19 fold enrichment (6-mer frequency, TF over GST control)"
ACTTGC,"1.3 fold enrichment (6-mer frequency, TF over GST control)","1.48 fold enrichment (6-mer frequency, TF over GST control)","1.32 fold enrichment (6-mer frequency, TF over GST control)","1.44 fold enrichment (6-mer frequency, TF over GST control)","1.37 fold enrichment (6-mer frequency, TF over GST control)","1.47 fold enrichment (6-mer frequency, TF over GST control)","1.49 fold enrichment (6-mer frequency, TF over GST control)","1.52 fold enrichment (6-mer frequency, TF over GST control)"
ATTTTA,"1.27 fold enrichment (6-mer frequency, TF over GST control)","1.43 fold enrichment (6-mer frequency, TF over GST control)","1.33 fold enrichment (6-mer frequency, TF over GST control)","1.23 fold enrichment (6-mer frequency, TF over GST control)","1.37 fold enrichment (6-mer frequency, TF over GST control)","1.2 fold enrichment (6-mer frequency, TF over GST control)","1.26 fold enrichment (6-mer frequency, TF over GST control)","1.26 fold enrichment (6-mer frequency, TF over GST control)"
TAACTG,"1.11 fold enrichment (6-mer frequency, TF over GST control)","1.23 fold enrichment (6-mer frequency, TF over GST control)","1.31 fold enrichment (6-mer frequency, TF over GST control)","1.2 fold enrichment (6-mer frequency, TF over GST control)","1.28 fold enrichment (6-mer frequency, TF over GST control)","1.16 fold enrichment (6-mer frequency, TF over GST control)","1.25 fold enrichment (6-mer frequency, TF over GST control)","1.26 fold enrichment (6-mer frequency, TF over GST control)"
TCTCCA,"1.42 fold enrichment (6-mer frequency, TF over GST control)","1.58 fold enrichment (6-mer frequency, TF over GST control)","1.53 fold enrichment (6-mer frequency, TF over GST control)","1.5 fold enrichment (6-mer frequency, TF over GST control)","1.31 fold enrichment (6-mer frequency, TF over GST control)","1.37 fold enrichment (6-mer frequency, TF over GST control)","1.41 fold enrichment (6-mer frequency, TF over GST control)","1.4 fold enrichment (6-mer frequency, TF over GST control)"
AATCCT,"1.21 fold enrichment (6-mer frequency, TF over GST control)","1.24 fold enrichment (6-mer frequency, TF over GST control)","1.32 fold enrichment (6-mer frequency, TF over GST control)","1.45 fold enrichment (6-mer frequency, TF over GST control)","1.41 fold enrichment (6-mer frequency, TF over GST control)","1.61 fold enrichment (6-mer frequency, TF over GST control)","1.37 fold enrichment (6-mer frequency, TF over GST control)","1.29 fold enrichment (6-mer frequency, TF over GST control)"
CGTATA,"1.13 fold enrichment (6-mer frequency, TF over GST control)","1.1 fold enrichment (6-mer frequency, TF over GST control)","1.11 fold enrichment (6-mer frequency, TF over GST control)","1.21 fold enrichment (6-mer frequency, TF over GST control)","1.15 fold enrichment (6-mer frequency, TF over GST control)","1.16 fold enrichment (6-mer frequency, TF over GST control)","1.18 fold enrichment (6-mer frequency, TF over GST control)","1.08 fold enrichment (6-mer frequency, TF over GST control)"
TCTAGT,"1.25 fold enrichment (6-mer frequency, TF over GST control)","1.05 fold enrichment (6-mer frequency, TF over GST control)","1.17 fold enrichment (6-mer frequency, TF over GST control)","1.06 fold enrichment (6-mer frequency, TF over GST control)","1.1 fold enrichment (6-mer frequency, TF over GST control)","1.04 fold enrichment (6-mer frequency, TF over GST control)","1.08 fold enrichment (6-mer frequency, TF over GST control)","1.12 fold enrichment (6-mer frequency, TF over GST control)"
CTTTAT,"1.08 fold enrichment (6-mer frequency, TF over GST control)","1.22 fold enrichment (6-mer frequency, TF over GST control)","1.29 fold enrichment (6-mer frequency, TF over GST control)","1.14 fold enrichment (6-mer frequency, TF over GST control)","1.31 fold enrichment (6-mer frequency, TF over GST control)","1.13 fold enrichment (6-mer frequency, TF over GST control)","1.19 fold enrichment (6-mer frequency, TF over GST control)","1.23 fold enrichment (6-mer frequency, TF over GST control)"
CTCTCT,"1.63 fold enrichment (6-mer frequency, TF over GST control)","1.6 fold enrichment (6-mer frequency, TF over GST control)","1.43 fold enrichment (6-mer frequency, TF over GST control)","1.59 fold enrichment (6-mer frequency, TF over GST control)","1.56 fold enrichment (6-mer frequency, TF over GST control)","1.41 fold enrichment (6-mer frequency, TF over GST control)","1.68 fold enrichment (6-mer frequency, TF over GST control)","1.59 fold enrichment (6-mer frequency, TF over GST control)"
CTCAAG,"1.27 fold enrichment (6-mer frequency, TF over GST control)","1.1 fold enrichment (6-mer frequency, TF over GST control)","1.22 fold enrichment (6-mer frequency, TF over GST control)","1.14 fold enrichment (6-mer frequency, TF over GST control)","1.24 fold enrichment (6-mer frequency, TF over GST control)","1.1 fold enrichment (6-mer frequency, TF over GST control)","1.24 fold enrichment (6-mer frequency, TF over GST control)","1.22 fold enrichment (6-mer frequency, TF over GST control)"
TATCTT,"1.32 fold enrichment (6-mer frequency, TF over GST control)","1.41 fold enrichment (6-mer frequency, TF over GST control)","1.29 fold enrichment (6-mer frequency, TF over GST control)","1.32 fold enrichment (6-mer frequency, TF over GST control)","1.22 fold enrichment (6-mer frequency, TF over GST control)","1.4 fold enrichment (6-mer frequency, TF over GST control)","1.25 fold enrichment (6-mer frequency, TF over GST control)","1.18 fold enrichment (6-mer frequency, TF over GST control)"
GCCTCG,"1.14 fold enrichment (6-mer frequency, TF over GST control)","1.28 fold enrichment (6-mer frequency, TF over GST control)","1.31 fold enrichment (6-mer frequency, TF over GST control)","1.19 fold enrichment (6-mer frequency, TF over GST control)","1.26 fold enrichment (6-mer frequency, TF over GST control)","1.23 fold enrichment (6-mer frequency, TF over GST control)","1.28 fold enrichment (6-mer frequency, TF over GST control)","1.37 fold enrichment (6-mer frequency, TF over GST control)"
TTTCGT,"1.21 fold enrichment (6-mer frequency, TF over GST control)","1.46 fold enrichment (6-mer frequency, TF over GST control)","1.37 fold enrichment (6-mer frequency, TF over GST control)","1.42 fold enrichment (6-mer frequency, TF over GST control)","1.34 fold enrichment (6-mer frequency, TF over GST control)","1.33 fold enrichment (6-mer frequency, TF over GST control)","1.4 fold enrichment (6-mer frequency, TF over GST control)","1.35 fold enrichment (6-mer frequency, TF over GST control)"
TTTGTA,"1.63 fold enrichment (6-mer frequency, TF over GST control)","1.69 fold enrichment (6-mer frequency, TF over GST control)","1.52 fold enrichment (6-mer frequency, TF over GST control)","1.6 fold enrichment (6-mer frequency, TF over GST control)","1.53 fold enrichment (6-mer frequency, TF over GST control)","1.46 fold enrichment (6-mer frequency, TF over GST control)","1.63 fold enrichment (6-mer frequency, TF over GST control)","1.54 fold enrichment (6-mer frequency, TF over GST control)"
